Experimental data as given in ChEMBL document CHEMBL3988442, “University of Dundee, Small-Polar-MMV Screening Library” (2021).
Among all 48,000 compounds or so, about 13,000 (27%) showed an effect of 50% or more. The list shows a part of the results.

Test system: Wolbachia pipientis
Experiment: Anti-Wolbachia Cell-Based Screen
Type: functional
Parameters: scale not given: in the data most compounds retested in dose-response had high values
Conditions: 5 µM

Row | Compound | Percent Effect [%]
1 | O=C(C1CCCC1)N1CCCC(c2nc(O)cc(-c3ccncc3)n2)C1 (stereo not drawn) | 85.76
2 | Nc1cc2c(nn1)CCN(C(=O)CC1CCCC1)C2 | -4.566
3 | O=C(O)c1cccnc1CN(Cc1ccsc1)C1CC1 | -4.109
4 | Cc1noc(C)c1CCC(=O)NC(C)c1nnc2n1CCC2 (stereo not drawn) | -11.45
5 | Clc1snnc1CN1CCOC(CNc2cccnn2)C1 (stereo not drawn) | -2.392
6 | Cn1ccnc1CN1CCC2(CC1)CC(Oc1cccnc1)C2.O=C(O)C(F)(F)F.O=C(O)C(F)(F)F | -13.8
7 | CCc1ncnc2c1CCN(Cc1nccs1)CC2.O=C(O)C(F)(F)F | 16.77
8 | CC(C)c1nnc2ccc(N3CCC(C(N)=O)CC3)nn12 | 13.6
9 | CN(CC(=O)N1CCCC(n2ccnc2)C1)c1cnccn1 (stereo not drawn) | -4.389
10 | Cc1ccnc(NCCNC(=O)c2ccccc2NCC(=O)O)c1 | -16.08
11 | CC(C)Cc1cc(C(=O)N2CCC(N3CCCC3)CC2)cc(O)n1 | 3.394
12 | Cc1cc(Br)c(O)c(-c2nc(N3CCCCC3)sc2C)c1 | 122.7
13 | O=C(c1cccc(Cl)c1F)N1CCOC2(CNCCOC2)C1 (stereo not drawn) | -25.29
14 | NC(=O)CN1CCC(OCc2ccc(Cl)c(Cl)c2)CC1 | 99.68
15 | COc1ccccc1N1CCC(CNCc2cccc(OC)c2OC)C1 (stereo not drawn) | 0.729
16 | Cc1ccc(NCc2ccc(C#N)cc2)cc1-n1cnnn1 | 10.93
17 | CN(C)C(=O)N1CCC(c2nc3ccc(-c4ccccc4)cn3n2)CC1 | 107
18 | COc1cccc(CNC(=O)CN2CCCCC2Cn2cccn2)c1 (stereo not drawn) | 0.3805
19 | Cn1cc(CN2CCCCC2c2ccc(-c3cccc(F)c3)nc2)cn1 (stereo not drawn) | 28.65
20 | Cc1cccc(CNC(=O)C2CCC(=O)N(Cc3ccccc3F)C2)n1 (stereo not drawn) | -24.63
21 | CC(=O)c1cn(CCC(=O)N[C@H](C(=O)O)C(C)C)c2ccccc12 | 14.47
22 | CCN(Cc1csc(CS(C)(=O)=O)n1)c1cccc(CO)c1 | 6.548
23 | COCc1cccc(NS(=O)(=O)c2cc(C(=O)O)cs2)c1 | -2.674
24 | CN(C)[C@H]1CCN(c2nc(C(C)(C)C)nc3c2cnn3C)C1 | -2.508
25 | CN1C(=O)CCC12CCN(c1ccc(C#N)cn1)CC2.O=C(O)C(F)(F)F | 114
26 | CC(C)NC(=O)CCNC(=O)c1cc(F)ccc1NS(C)(=O)=O | -9.152

Row | Compound | Percent Effect [%]
27 | Cc1nc(CN(C)C2CCN(CCCOc3ccc(F)cc3)C2)no1 (stereo not drawn) | 112.3
28 | CCOc1ncnc2c1CCN(S(=O)(=O)c1ccccc1)CC2 | 89.01
29 | COc1nn(C)c2c1CCCN(C(=O)c1cccc(C)n1)C2.O=C(O)C(F)(F)F | 98.8
30 | CC(=O)Nc1ccc(/C=C/c2ncc(C(=O)O)s2)cc1 | 35.4
31 | O[C@H]1CC[C@@H](Cc2cc(-c3ccccc3)on2)O[C@@H]1CNCC1CC1 | 0.08363
32 | COc1ccccc1C(=O)N1CCC(Oc2ccc(C#N)cn2)CC1 | -9.351
33 | Cc1ccc(CN2CC[C@H]3[C@H]2CCN3S(=O)(=O)C2CC2)cc1.O=C(O)C(F)(F)F | -0.5114
34 | Cc1nc(C)c(CC(=O)N2CCC(Oc3ccccc3)CC2)c(=O)[nH]1 | 3.027
35 | CC(=O)Nc1ccc(C(=O)Nc2cnc3n2CCCC3)cc1C | 7.352
36 | CCn1nc(-c2ccccc2F)ccc1=O | 11.86
37 | Cn1ncc2cnn(CC(O)COCc3ccccc3Cl)c2c1=O (stereo not drawn) | -6.755
38 | Cc1noc(CCCC(=O)N2CCCCC2c2nccs2)n1 (stereo not drawn) | 4.452
39 | CC(CO)N(C)C(=O)c1cn(-c2ccc(Br)cc2)cn1 (stereo not drawn) | -3.083
40 | N[C@H]1CN(C(=O)c2ccc(Cl)cc2F)C[C@@H]1C1CC1 | -16.98
41 | CCS(=O)(=O)Cc1nnnn1-c1ccccc1 | 1.834
42 | c1cc(-c2n[nH]c(CNc3nnc(C4CC4)o3)n2)ccn1 | -23.66
43 | COCCC(=O)N1CC2(CCN(Cc3ccccc3Cl)CC2)C1.O=C(O)C(F)(F)F | 7.796
44 | Cc1cccc(C2CCCN2Cc2nc(N)nc(N(C)C)n2)c1C (stereo not drawn) | 140.3
45 | COc1ncccc1NC(=O)NC1CCOc2ccccc21 (stereo not drawn) | 7.033
46 | N#Cc1ccccc1OCCN1CCC(C(=O)N2CCOCC2)CC1 | -3.937
47 | CN(C)C(=O)C1CCN(Cn2nc(-c3ccc(F)cc3)oc2=O)CC1 | 103.8
48 | O=C(Nc1cc(-c2ccncc2)no1)C1CCCCC1 | -8.136
49 | CNS(=O)(=O)c1ccc(CNC(=O)NCc2cc[nH]n2)cc1 | -14.1
50 | Cc1oncc1C(=O)N1CC[C@@H]2[C@@H]1CC(=O)N2Cc1cccnc1.O=C(O)C(F)(F)F | 95.81
51 | CCc1n[nH]c(C2CN(C(=O)c3cc4c(s3)CCCC4)CCO2)n1 (stereo not drawn) | -2.74
52 | CN(Cc1cc(-c2ccccc2)no1)CC1CCCN1c1cccnn1 (stereo not drawn) | 1.009

Row | Compound | Percent Effect [%]
53 | O=C(NCC1(c2cccc(F)c2)CC1)N1CCC2(CCOC2)C1 (stereo not drawn) | -9.611
54 | Cc1ccc(CN2Cc3nnn(C)c3C(COCC3CC3)C2)s1.O=C(O)C(F)(F)F (stereo not drawn) | 100.2
55 | O=S(=O)(NCC1CCOc2ccccc2C1)N1CCOCC1 (stereo not drawn) | 11.66
56 | O=S(=O)(Cc1ccccc1CN1CC[C@H](CO)[C@H](O)C1)c1ccccc1 | -17.78
57 | Cn1ncc2ccc(C3CCCN(Cc4ccsc4)C3)nc21 (stereo not drawn) | 178.8
58 | CC(C)(C)OC(=O)NCCNC(=O)c1cnc(-c2ccccc2)nc1 | -9.911
59 | CCOc1cc(C)nc(N2CCN(Cc3nccn3C)CC2)n1 | 4.632
60 | CNCC(=O)N1CCCC1c1n[nH]cc1-c1ccccc1F.Cl (stereo not drawn) | 165.9
61 | COCC1CN(C(=O)C2=CCCC2)Cc2cnn(CC3CC3)c21 (stereo not drawn) | -0.9151
62 | Nc1nccnc1CC1CCCN(Cc2c[nH]c3ccccc23)C1 (stereo not drawn) | 102
63 | Cc1nn(CCO)cc1CN1CCCN(C2CCCC2)CC1 | 15.64
64 | C[C@@]1(O)CCN(Cc2cc[nH]n2)C[C@H]1Oc1cccc(F)c1 | 94.39
65 | Cc1ccc(-c2ccnc(N(C)CC3CCCO3)n2)c(C)n1 (stereo not drawn) | 111.2
66 | CC(=O)Nc1ccsc1C(=O)N1CC[C@@H]2CC[C@H](C1)N2C | -9.655
67 | CCn1nc(C(C)C)cc1C(=O)N1CCOc2ccc(OC)cc21 | 10.42
68 | CCc1noc(-c2cccc(OCC(=O)NC(C)C)c2)n1 | 95.64
69 | COc1ccccc1CCNS(=O)(=O)N1CCOCC1 | 112
70 | CNC(=O)[C@@H]1C[C@@H](n2cc(-c3ccc(Cl)cc3)nn2)CN1 | 111.1
71 | Cc1ccccc1-n1cc(CN(C)C[C@@H]2CCCN3CCCC[C@H]23)cn1 | 9.143
72 | Cc1csc(C(=O)N2CCC3(CC(N(C)c4ccncn4)C3)C2)c1 (stereo not drawn) | 119.5
73 | Cc1ccc(-c2noc(C(O)CC(C)C)n2)nn1 (stereo not drawn) | -5.785
74 | COC1CCN(S(=O)(=O)N2CCC3(CCCNC3=O)C2)CC1 (stereo not drawn) | 4.322
75 | CC1CCCCN1C(=O)Cn1cnc(C#N)n1 (stereo not drawn) | -6.637
76 | Cc1nc2c(c(N(C)C)n1)CCN(C(=O)c1sccc1S(N)(=O)=O)C2 | -20.97
77 | Cc1ncnc(NCC(C)N(C)c2ccccc2)c1C (stereo not drawn) | -9.709
78 | CN(CCCc1ccccc1)C(=O)c1cn2c(n1)CNCC2 | 13.8

Row | Compound | Percent Effect [%]
79 | O=C(O)C(F)(F)F.O=S(=O)(C1CC1)N1CCC[C@]2(C[C@@H](Oc3ccccn3)CO2)C1 | 2.781
80 | CC(c1cccnc1)N1CCN(CCO)CC1 (stereo not drawn) | 9.024
81 | Cc1cccc(CN2CCN(C(=O)c3cc(C4CC4)[nH]n3)CC2)c1 | 106.2
82 | CS(=O)(=O)N1CCCC(Cc2cncc(-c3ccccc3C(=O)O)n2)C1 (stereo not drawn) | 106.5
83 | CCc1nnc(CN2CCOC(Cn3cc(C)cn3)C2)o1 (stereo not drawn) | 101
84 | O=C1NC(c2ccccc2)=N[C@@]12CC[C@@H]1CN(Cc3ccncc3)C[C@@H]12 | -3.809
85 | CC(C)(CN)NS(=O)(=O)c1c(F)cccc1F.Cl | -5.219
86 | CCS(=O)(=O)N1CCc2cc(C(=O)N(C)C)c(NCC3CC3)nc2CC1 | 112.1
87 | CN1CCN(C2CCN(C(C(N)=O)c3ccccc3)CC2)C1=O (stereo not drawn) | -3.145
88 | CC(=O)N1CCC(NC[C@H]2Cn3c(-c4ccccc4)cnc3CO2)CC1 | -3.853
89 | CN(C)CCCN(C)c1nccc(N2CCN[C@H]3CS(=O)(=O)C[C@H]32)n1 | -10.75
90 | CCc1nnc(CN2CCCCC2Cn2nc(C)nc2C)o1 (stereo not drawn) | 93.98
91 | CN(CC(N)=O)S(=O)(=O)c1ccc(F)cc1Cl | 0.3339
92 | Cc1nnc(CN2CCN(CCOc3ccccc3C#N)CC2)n1C | -3.944
93 | CNc1ncccc1CN1CCC1c1cc(N)nc(C)n1 (stereo not drawn) | 93.93
94 | O=S(=O)(NC1CCCN(c2ncccn2)C1)N1CCCCCC1 (stereo not drawn) | -17.91
95 | CN(Cc1ccc2c(c1)OCO2)C(=O)c1ccn(C)c(=O)c1 | 11.43
96 | CCN1CCC2(CN(C(C)=O)CC23CCN(CC2CC2)CC3)C1=O.O=C(O)C(F)(F)F (stereo not drawn) | -51.48
97 | CCCn1ncnc1C(C)NC(=O)C1CCN(C(=O)C2CC2)CC1 (stereo not drawn) | -8.242
98 | Cc1cccc(N2CCN(CCCNC(=O)c3nccn3C)CC2)c1 | 29.8
99 | CCn1[nH]c(C)c2c(C(F)(F)F)cc(=O)nc1-2 | -15.52
100 | CN1CC2(CCN(C(=O)c3ccc4c(=O)n(C)cnc4c3)CC2)CC1=O | -1.826
101 | CC(=O)N(C)CC(=O)Nc1cc(C(F)(F)F)c[nH]c1=O | -5.133
102 | Cc1ccc(S(C)(=O)=O)cc1C(=O)NS(=O)(=O)c1cccs1 | 20
103 | CCc1noc(CS(=O)(=O)c2cccc(OC)c2)n1 | -12.89
